PubChem BioAssay (NCI)
Several values for one entry are separate records, joined by “and”; a condition that tells them apart may be missing. Identical values can stand only once. About 83,000 compounds went through this panel and 20% of them were active in at least one assay; those are over-represented in the sample as a whole.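 Assay: single dose, 48 h. Readout: percent growth (0 = no net growth; negative = cell death). Active: <10.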 Activity calls are given as the source filed them.

Legend:
Assay in all cases: NCI-60 one-dose screen, 48 h (100 = growth as untreated, 0 = no growth, -100 = all killed)
Settings in all cases: 10 µM unless noted
[1] = system: NCI-H23 lung
[2] = system: NCI-H226 lung
[3] = system: NCI-H322M lung
[4] = system: HOP-62 NSCLC
[5] = system: NCI-H460 lung
[6] = system: HOP-92 NSCLC
[7] = system: NCI-H522 lung
[8] = system: A549/ATCC NSCLC
[9] = system: 786-0 renal
[10] = system: COLO 205 colon
[11] = system: DU-145 prostate
[12] = system: K-562 leukemia
[13] = system: MALME-3M melanoma
[14] = system: MDA-MB-231 breast
[15] = system: RXF 393 renal
[16] = system: SF-268 CNS
[17] = system: SF-295 CNS
[18] = system: SF-539 CNS
[19] = system: UACC-257 melanoma
[20] = system: M14 melanoma

| SMILES | growth [1] | growth [2] | growth [3] | growth [4] | growth [5] | growth [6] | growth [7] | growth [8] | growth [9] | growth [10] | growth [11] | growth [12] | growth [13] | growth [14] | growth [15] | growth [16] | growth [17] | growth [18] | growth [19] | growth [20] |
| --- | --- | --- | --- | --- | --- | --- | --- | --- | --- | --- | --- | --- | --- | --- | --- | --- | --- | --- | --- | --- |
| Oc1ccccc1/C=N\NC(=S)N/N=C/c1ccccc1O | 62.6% (inactive) and 58.7% (inactive) | 68.1% (inactive) and 43.4% (inactive) | 24.8% (inactive) and 29.7% (inactive) | 48.9% (inactive) and 71.5% (inactive) | 19.5% (inactive) and 12.5% (inactive) | 45.9% (inactive) and 62.4% (inactive) | 31% (inactive) and 2.87% (active) | 32.4% (inactive) | 29% (inactive) and 27.1% (inactive) | 65.6% (inactive) and 48.7% (inactive) | 55% (inactive) and 44.6% (inactive) | 26% (inactive) | 39.6% (inactive) and 42.9% (inactive) | 55% (inactive) and 44.2% (inactive) | 80.7% (inactive) and 63.9% (inactive) | 50% (inactive) and 37% (inactive) | 22.4% (inactive) and 30.6% (inactive) | 45.4% (inactive) and 23.2% (inactive) | 40.3% (inactive) and 34.2% (inactive) | 24.4% (inactive) and 24.5% (inactive) |
| CCNC(=O)Nc1ccc(-c2nc3c(c(N4CCOC[C@@H]4C)n2)CCN(C2COC2)C3)cc1 | 50.8% (inactive) and 20.1% (inactive) | 19.7% (inactive) and -3.42% (active) | 39.3% (inactive) and 12.1% (inactive) | 43.3% (inactive) and 0.37% (active) | 25.7% (inactive) and 14.3% (inactive) | -6.36% (active) and -16.3% (active) | 24.1% (inactive) and 6.99% (active) | 44.3% (inactive) and 2.19% (active) | 36.6% (inactive) and 5.36% (active) | 28.4% (inactive) and 3.31% (active) | 49.7% (inactive) and 19.4% (inactive) | 61.6% (inactive) and 17.2% (inactive) | -9.78% (active) and -10.6% (active) | 44.5% (inactive) and 23.2% (inactive) | 3.76% (active) and -28.4% (active) | 54.3% (inactive) and 17.6% (inactive) | 18.4% (inactive) and -25.6% (active) | 33.2% (inactive) and -21.9% (active) | 36.7% (inactive) and -27% (active) | 37.3% (inactive) and 8.1% (active) |
| Oc1c(Cl)cc(Cl)cc1Sc1cc(Cl)cc(Cl)c1O | 11.4% (inactive) and 6.4% (active) and 76% (inactive) | 94.5% (inactive) and 48.1% (inactive) and 88.3% (inactive) | 25.6% (inactive) and 33.1% (inactive) and 87.1% (inactive) | 85.8% (inactive) and 61.6% (inactive) | 7.66% (active) and 11.8% (inactive) and 62.3% (inactive) | -12.5% (active) and -28.3% (active) and 32.7% (inactive) | 2.94% (active) and -18.8% (active) and 48.9% (inactive) | 62.5% (inactive) and 8.2% (active) and 88.4% (inactive) | 47.7% (inactive) and 104% (inactive) | 118% (inactive) and 87.9% (inactive) and 110% (inactive) | 75.6% (inactive) and 29.3% (inactive) and 94.6% (inactive) | 18% (inactive) and 8.54% (active) and 41% (inactive) | 10.7% (inactive) and 11.3% (inactive) and 82.2% (inactive) | 84.2% (inactive) and -21.8% (active) and 79.6% (inactive) | 91.3% (inactive) and 16.1% (inactive) and 87.9% (inactive) | 33.2% (inactive) and 21.9% (inactive) and 72.1% (inactive) | 18.6% (inactive) and 15.7% (inactive) and 75.4% (inactive) | 25.8% (inactive) and 93.6% (inactive) | 56% (inactive) and -16.2% (active) and 77.3% (inactive) | 69.1% (inactive) and 35% (inactive) and 105% (inactive) |
